# Experimental data as given in the supplement of paper PMC9877034.
# Structures can show the parent of a compound that is named as a salt. Whole data set: some 1,000 compounds, median “cFRET/donor change relative to DMSO, normalised to beta-lapachone positive control (supercomplex I-IV assembly)” near 0.18, cut for the lowest 2% near -1. What follows is part of a selection rich in the lowest values, with near analogues and random picks from the rest.
# Test system: C2C12 (NDUFB8-AcGFP / COX8A-DsRed-Monomer FRET reporter)
# Assay: cFRET/donor change relative to DMSO, normalised to beta-lapachone positive control (supercomplex I-IV assembly) (fraction of beta-lapachone effect); higher = more respiratory supercomplex assembly
# Settings: 40 µM; 24 h
# Description: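 Cells were treated with 40 uM compound for 24 h and imaged on an IN Cell Analyzer 6000. Corrected FRET was divided by donor signal (cFRET/donor) and measured in two replicate experiments. The score is (mean cFRET/donor of compound - mean DMSO) / (mean beta-lapachone 40 uM - mean DMSO). Compounds flagged for prominent cell death, abnormal morphology or decreased cell number were excluded.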
row,Compound,cFRET/donor change
1,c1cnc2cc3c(cc2n1)[C@@H]1CNC[C@H]3C1 [Varenicline tartrate],0.22
2,O=C(O[C@@H]1C[C@@H]2C[C@H]3C[C@H](C1)N2CC3=O)c1c[nH]c2ccccc12 [Dolasetron mesylate hydrate],0.115
3,O=c1ccc2ccc(O)c(O)c2o1 [Daphnetin],0.438
4,CC(C(O)c1ccc(O)cc1)N1CCC(Cc2ccccc2)CC1 (configuration not stated) [Ifenprodil tartrate],0.529
5,CCCCCCCCCCCCCCC[C@H](O)[C@H](N)CO (racemic) [DL-erythro-Dihydrosphingosine],0.48
6,N#CC(=C(/N)Sc1ccccc1N)/C(C#N)=C(/N)Sc1ccccc1N,1.14
7,N=C(N)NCCCCN [Agmatine sulfate],0.125
8,COc1cc(NS(C)(=O)=O)ccc1Nc1c2ccccc2nc2ccccc12 [Amsacrine hydrochloride],0.257
9,CCN(CC)CCCC(C)Nc1c2ccc(Cl)cc2nc2ccc(OC)cc12 (stereo not drawn) [Quinacrine dihydrochloride],-4.52
10,"COC1=C(OC)C(=O)c2ccccc2C1=O [2,3-Dimethoxy-1,4-naphthoquinone]",0.433
11,NCC(O)c1ccc(O)c(O)c1 (racemic) [(±)-Norepinephrine (+)bitartrate],-0.03
12,COc1cc2nc(N(C)CCCNC(=O)C3CCCO3)nc(N)c2cc1OC (configuration not stated) [Alfuzosin hydrochloride],0.0541
13,NCCC[C@](N)(C(=O)O)C(F)F (racemic) [DL-alpha-Difluoromethylornithine hydrochloride],0.232
14,"Nc1ncnc2c1ncn2[C@@H]1O[C@H](COP(=O)(O)OP(=O)(O)OP(=O)(O)OP(=O)(O)OC[C@@H]2O[C@H](n3cnc4c(N)ncnc43)C(O)[C@@H]2O)[C@H](O)C1O (some centres not stated) [P1,P4-Di(adenosine-5')tetraphosphate triammonium]",0.0746
15,CS(=O)(=O)c1cccc(CNc2nc(Nc3ccc4c(c3)CCC(=O)N4)ncc2C(F)(F)F)c1,2
16,O=C(c1ccc(OCCCc2c[nH]cn2)cc1)C1CC1 [Ciproxifan hydrochloride],0.224
17,COc1ccc(C2(O)OC(=O)C(c3ccc4c(c3)OCO4)=C2Cc2cc(OC)c(OC)c(OC)c2)cc1 (configuration not stated),0.173
18,CCOC(=O)[C@@H](N)Cc1ccc(O)c(O)c1 [L-Dopa ethyl ester],-0.101
19,CN1[C@@H]2CC[C@H]1CC(OC(=O)c1c[nH]c3ccccc13)C2 (stereo partly drawn) [3-Tropanyl-indole-3-carboxylate hydrochloride],0.435
20,"CN(C)CCC(c1ccc(Br)cc1)c1ccccn1 (single isomer, unassigned; (+)) [(+)-Brompheniramine maleate]",0.114
21,CCc1cncnc1N1CCN(Cc2nc3ccc(C(F)(F)F)cc3[nH]2)CC1,0.351
22,"O=c1cc(-c2ccccc2)[nH]c2nc(Cl)ccc12 [7-Chloro-4-hydroxy-2-phenyl-1,8-naphthyridine]",-1.98
23,CN(c1ccccc1CNc1nc(Nc2ccc3c(c2)CC(=O)N3)ncc1C(F)(F)F)S(C)(=O)=O,0.036
24,Cc1cc(Cl)ccc1OCCCC(=O)NO [Droxinostat],0.131
25,O=C1CCC(c2ccc(-n3ccnc3)cc2)=NN1 [Imazodan],0.0699
26,COc1ccc2[nH]c([S@@+]([O-])Cc3ncc(C)c(OC)c3C)nc2c1 [Esomeprazole magnesium dihydrate],0.951

row,Compound,cFRET/donor change
1,Cn1ccc2cc3c(cc21)CCN3C(=O)Nc1cccnc1,-0.716
2,CCOc1ncc(S(=O)(=O)N2CCN(CC)CC2)cc1-c1nc(=O)c2nn(CCOC)c(CC)c2[nH]1 [Gisadenafil besylate salt],0.0753
3,CCCC(CCC)C(=O)O[C@H]1C[C@H]2CC[C@@H](C1)[N+]2(C)C [Anisotropine methyl bromide],0.0542
4,CCCCCc1ccc(/C=C/C(=O)Nc2cc(Cl)ccc2C(=O)O)cc1,0.0865
5,CC1=C(C(=O)O)N2C(=O)[C@@H](NC(=O)[C@H](N)c3ccccc3)[C@H]2SC1 [Cephalexin hydrate],0.038
6,COC(=O)C(C)(N)Cc1ccc(O)cc1 (racemic) [alpha-Methyl-DL-tyrosine methyl ester hydrochloride],0.302
7,OC[C@H]1O[C@H]([S-])[C@H](O)[C@@H](O)[C@@H]1O.[Au+] [Aurothioglucose],-0.0527
8,CCNC(=O)[C@H]1O[C@@H](n2cnc3c(N)nc(NCCc4ccc(CCC(=O)O)cc4)nc32)[C@H](O)[C@@H]1O,-0.069
9,O=C(O)COCCN1CCN(C(c2ccccc2)c2ccc(Cl)cc2)CC1 (configuration not stated) [Cetirizine dihydrochloride],0.511
10,CCN(CC)C(C)CN1c2ccccc2Sc2ccccc21 (stereo not drawn) [Ethopropazine hydrochloride],-0.00468
11,CCOC(=O)[C@H](CCc1ccccc1)N[C@@H](C)C(=O)N1[C@H](C(=O)O)C[C@H]2CCCC[C@@H]21 [Trandolapril],-0.23
12,COc1ccccc1CNC1CCCNC1c1ccccc1 (configuration not stated),0.266
13,CNS(=O)(=O)CCc1ccc2[nH]cc(C3CCN(C)CC3)c2c1 [Naratriptan hydrochloride],0.347
14,CCN(CC)CCCCNc1ncc2cc(-c3c(Cl)cccc3Cl)c(NC(=O)NC(C)(C)C)nc2n1,0.403
15,O=CN(O)CCCP(=O)(O)O [Fosmidomycin sodium salt hydrate],0.0766
16,C[N+](C)(C)CCO.[Br-] [Choline bromide],0.313
17,CC(C)(C)c1cc(/C=C(\C#N)C(N)=S)cc(C(C)(C)C)c1O [Tyrphostin AG 879],-2.01
18,O=C1c2c(O)ccc(O)c2C(=O)c2c(NCCNCCO)ccc(NCCNCCO)c21 [Mitoxantrone],0.111
19,NS(=O)(=O)c1ccc(-n2nc(C(F)(F)F)cc2-c2ccc(Cl)cc2)cc1,0.219
20,Nc1ccc(CCNc2ncnc3c2ncn3C2OC(CO)C(O)C2O)cc1 (configuration not stated) [N6-2-(4-Aminophenyl)ethyladenosine],0.338
21,O=C(Nc1ccccc1C(=O)NC1CCCCNC1=O)c1cc2ccccc2s1 (configuration not stated),0.384
22,CN1CCC[C@@H]1Cc1c[nH]c2ccc(CCS(=O)(=O)c3ccccc3)cc12 [Eletriptan hydrobromide],0.314
23,Cn1c(=O)c2nc[nH]c2n(C)c1=O [Theophylline],0.334
24,CCCCc1ncc(/C=C(\Cc2cccs2)C(=O)O)n1Cc1ccc(C(=O)O)cc1 [Eprosartan mesylate],-0.151
25,CC1CCN=C(N)S1 (racemic) [(±)-AMT hydrochloride],0.00413
26,Cc1[nH]c(=O)c(C#N)cc1-c1ccc2nccn2c1 [Olprinone hydrochloride],0.211

row,Compound,cFRET/donor change
1,O=c1ccc2c(OCCCCc3ccccc3)c3ccoc3cc2o1 [Psora-4],0.396
2,"CN(C)c1nc(N)c(C(=O)NC(=N)N)nc1Cl [5-(N,N-Dimethyl)amiloride hydrochloride]",0.174
3,O=C(Nc1cc(C(F)(F)F)cc(C(F)(F)F)c1)Nc1c(Br)cc(Br)cc1-c1nn[nH]n1,1.37
4,"c1ccc(C2CN3CCSC3=N2)cc1 (single isomer, unassigned; (-)) [(-)-Tetramisole hydrochloride]",0.472
5,CN1[C@@H]2CC[C@H]1C[C@@H](OC(=O)C(O)c1ccccc1)C2 (mixture of isomers) [DL-Homatropine hydrobromide],0.0655
6,O=C1CCCC(=O)C1C(=O)c1ccc(C(F)(F)F)cc1[N+](=O)[O-] [Nitisinone],0.0147
7,O=c1n(CCCN2CCN(c3cccc(Cl)c3)CC2)nc2ccccn12 [Trazodone hydrochloride],0.586
8,COc1ccc(/C=C/c2nc(NCCCN(C)C)c3ccccc3n2)cc1,0.418
9,CC1=C(C)C(=O)C(CCCCC#CCCCC#CCO)=C(C)C1=O,0.121
10,O=C1c2ccccc2C(=O)c2c(NCCc3ccc(O)cc3)ccc(NCCc3ccc(O)cc3)c21,-1.29
11,CNC(=O)[C@H]1O[C@@H](n2cnc3c(NCc4ccc(N)cc4)ncnc32)[C@H](O)[C@@H]1O,0.125
12,O=C1Nc2ccc(I)cc2/C1=C/c1cc(Br)c(O)c(Br)c1,-3
13,CC(C)(NS(=O)(=O)c1ccc(Oc2ccc(F)cc2)cc1)C(=O)NO,0.196
14,O=C1/C(=C/c2cccs2)CC/C1=C\c1cccs1,0.584
15,O=C1OC(=O)[C@H]2[C@@H]1[C@@H]1CC[C@H]2O1 [Norcantharidin],0.251
16,Nc1ccn([C@@H]2O[C@H](CO)[C@@H](O)C2(F)F)c(=O)n1 [Gemcitabine hydrochloride],0.261
17,Nc1nc2ccc(Cl)cc2c2nc(-c3ccco3)nn12,0.163
18,Nc1ccc(-c2nc3ccc(-c4nc5ccc(N)cc5[nH]4)cc3[nH]2)cc1,-0.494
19,CN(C)C[C@H](O)Cn1c2ccc(Br)cc2c2cc(Br)ccc21 (racemic) [Wiskostatin],0.951
20,CN1Cc2sccc2C(c2ccc(O)c(O)c2)C1 (configuration not stated),0.596
21,COc1cccc(OC)c1-c1cc(C(=O)NC2(C(=O)O)C3CC4CC(C3)CC2C4)nn1-c1ccc(C(=O)N(C)CCCN(C)C)cc1C(C)C (configuration not stated),0.153
22,O=c1[nH]c(=O)n(C2CCCO2)cc1F (stereo not drawn) [Tegafur],0.268
23,Cc1cc2c(cc1Cl)N(C(=O)Nc1ccc(Oc3cccnc3C)nc1)CC2,-1.37
24,C[C@H](c1ccc(F)cc1CCCC(=O)O)N(c1cc(F)ccc1F)S(=O)(=O)c1ccc(Cl)cc1,0.476
25,CCOc1nc2cccc(C(=O)OC(C)OC(=O)OC3CCCCC3)c2n1Cc1ccc(-c2ccccc2-c2nn[nH]n2)cc1 (configuration not stated) [Candesartan cilexetil],0.942
